# According to PubChem BioAssay (NCATS):
# Records with an inconclusive call do not appear. A number with no mark means an inactive call. The source made the active and inactive calls.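 Rule for the calls: active = dose-dependent loss of cell ATP signal giving a full or clear fitted curve, ranked by lower potency value; inconclusive = weak partial curve or response only at the top dose; inactive = no loss of viability signal.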
# Assay: Cell Viability - Jurkat (AID 426);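 note: cells exposed to compound for 40 hours at 37 °C before ATP read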
# Details: qHTS
# Text: NIH Chemical Genomics Center [NCGC]
# NIH Molecular Libraries Screening Centers Network [MLSCN]
# National Institutes of Environmental Health Sciences [NIEHS]
# National Toxicology Program [NTP]
# We have developed a 1536-well cell-based assay for quantitative high throughput screening (qHTS) against a number of cell lines to determine in vitro cytotoxicity of small molecules. This particular assay uses the Jurkat cell line (Clone E6-1) which is derived from the human T cell leukemia.
# NCGC Assay Protocol Summary:
# The CellTiter-Glo luminescent cell viability assay (Promega) is a homogeneous method to measure the number of viable cells in culture. The end point readout of this assay is based on quantitation of intracellular ATP, an indicator of metabolic activity, using the luciferase reaction. Luciferase catalyzes the oxidation of beetle Luciferin to oxyluciferin and light in the presence of ATP. The luminescent signal is proportional to amount of ATP present.
# Using the CellTiter-Glo luminescent cell viability assay, the amount of cellular ATP was measured in the Jurkat cell line with complete culture medium following compound treatment for 40 hours. The assay was performed in opaque white Kalypsys 1536-well plates. In the screen, tamoxifen and doxorubicin were used as positive controls. Library compounds were measured for their ability to cause acute toxicity in the cell line, as reflected by a decrease in intracellular ATP levels, in a concentration-dependent manner. […] AC50 values were determined from concentration-response data modeled with the standard Hill equation.
# qHTS protocol for CellTiter Glo Jurkat cellular assay
# [Step] [Parameter] [Value] [Description]
# 1. Reagent; 5 uL; 5000 Jurkat cells/well
# 3. Controls; 23 nL; Tamoxifen 0.34 uM to 100 uM & Doxorubicin 0.02 nM to 100 uM
# 4. Time; 40 hr; 37 °C incubation
# 5. Reagent; 5 uL; CellTiter Glo reagent
# 6. Time; 20 min; Room Temperature
# 7. Detection; Luminescence; Viewlux plate reader
# Keywords: cell viability, cytotoxicity, Jurkat cell line, luminescence, NTPHTS, NTPHTS_NCGC, NIEHS, EPA, DSSTox, MLSMR, MLSCN, NIH Roadmap, qHTS, NCGC
# Potency is the fitted concentration of half-maximal effect.
row,Structure (SMILES),Potency
1,CO,> 92 µM
2,OCc1ccccc1,> 92 µM
3,CC(C)(C)CC(C)(C)c1ccc(OCCO)cc1,> 92 µM
4,OC[C@H]1O[C@@H]2O[C@H]3[C@H](O)[C@@H](O)[C@@H](O[C@H]4[C@H](O)[C@@H](O)[C@@H](O[C@H]5[C@H](O)[C@@H](O)[C@@H](O[C@H]6[C@H](O)[C@@H](O)[C@@H](O[C@H]7[C@H](O)[C@@H](O)[C@@H](O[C@H]1[C@H](O)[C@H]2O)O[C@@H]7CO)O[C@@H]6CO)O[C@@H]5CO)O[C@@H]4CO)O[C@@H]3CO,> 92 µM
5,CC1=CC(=O)NS(=O)(=O)O1,> 92 µM
6,COC(=O)c1ccccc1O,> 92 µM
7,OB(O)O,> 92 µM
8,C/C=C/C=C/C(=O)O,> 92 µM
9,CC(C)O,> 92 µM
10,[O-][N+](=Nc1ccccc1)c1ccccc1,> 92 µM
11,NC(N)=O,> 92 µM
12,CCOC(C)OCC,> 92 µM
13,CCCCO,> 92 µM
14,O=P(O)(O)O,> 92 µM
15,C[C@H]1O[C@@H](O[C@H]2[C@@H](O)C[C@H](O[C@H]3[C@@H](O)C[C@H](O[C@H]4CC[C@@]5(C)[C@H](CC[C@@H]6[C@@H]5C[C@@H](O)[C@]5(C)[C@@H](C7=CC(=O)OC7)CC[C@]65O)C4)O[C@@H]3C)O[C@@H]2C)C[C@H](O)[C@@H]1O,0.00438 µM (active)
16,Cc1ccc(S(=O)(=O)O)cc1C,> 92 µM

row,Structure (SMILES),Potency
1,NCCN,> 92 µM
2,C[C@H](CCC(=O)O)[C@H]1CC[C@H]2[C@@H]3CC[C@@H]4C[C@H](O)CC[C@]4(C)[C@H]3C[C@H](O)[C@]12C,> 92 µM
3,Nc1ncnc2c1ncn2[C@H]1CC[C@@H](CO)O1,> 92 µM
4,Oc1ccc(/C=C/c2cc(O)cc(O)c2)cc1,> 92 µM
5,C=C1C(CCl)(CCl)C2(Cl)C(Cl)C(Cl)C1(Cl)C2(Cl)Cl (configuration not stated),31 µM (active)
6,ClC(Cl)Cl,> 92 µM
7,C[C@H](CCC(=O)O)[C@H]1CC[C@H]2[C@@H]3[C@H](O)C[C@@H]4C[C@H](O)CC[C@]4(C)[C@H]3C[C@H](O)[C@]12C,> 92 µM
8,CC1=CCC2CC1C2(C)C (configuration not stated),> 92 µM
9,Nc1nccs1,> 92 µM
10,c1ccc2ccccc2c1,> 92 µM
11,OCl,> 92 µM
12,O=c1n(CC2CO2)c(=O)n(CC2CO2)c(=O)n1CC1CO1 (configuration not stated),14.7 µM (active)
13,Cc1ncc[nH]1,> 92 µM
14,CO/N=C(/C(=O)N[C@@H]1C(=O)N2C(C(=O)O)=C(COC(N)=O)CS[C@H]12)c1ccco1,> 92 µM
15,OCC(O)CO,> 92 µM
16,CCCCC,> 92 µM
